# Compound activity: PubChem BioAssay, National Center for Advancing Translational Sciences (NCATS)
# Only some compounds are listed: those with a hit (about 1.1% of all), similar ones and a draw of the others.
# AmpC inh no detg – AmpC beta-lactamase inhibition without detergent. AmpC nitrocefin hydrolysis, absorbance 480 nm, 0.0001% Triton. Potency, µM (titrated, usually from 57.1 µM), without a hit: at the highest dose activity change, negative = inhibition, hits mostly inhibitors. 0.52% of 330,000 active. AID 485341;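 note: plate controls were no compound for no effect and no enzyme for full effect; nearly all actives have a fitted effect of over 20% in size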
# Target sequence (P00811 whole entry, looked up): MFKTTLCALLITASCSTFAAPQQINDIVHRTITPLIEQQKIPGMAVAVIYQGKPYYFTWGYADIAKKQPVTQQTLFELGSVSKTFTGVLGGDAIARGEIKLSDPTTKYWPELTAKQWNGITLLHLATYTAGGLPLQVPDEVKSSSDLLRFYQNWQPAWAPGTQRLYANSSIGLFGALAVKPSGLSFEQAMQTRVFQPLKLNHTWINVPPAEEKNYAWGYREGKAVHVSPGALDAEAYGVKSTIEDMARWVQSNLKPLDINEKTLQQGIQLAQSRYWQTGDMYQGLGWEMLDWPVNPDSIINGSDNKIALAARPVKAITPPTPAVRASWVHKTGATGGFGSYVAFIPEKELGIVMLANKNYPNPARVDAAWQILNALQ
#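 AmpC (5.3 nM in the dispensed reagent) in 20 mM phosphate pH 7.0 with 0.01% (detergent screen) or 0.0001% Triton X-100 was preincubated with compounds for 15 min at room temperature. Nitrocefin was then added from an 800 uM solution, and hydrolysis was followed at 480 nm.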
# AmpC inh detg – blocks E. coli AmpC beta-lactamase in detergent assay; AmpC hydrolysis of nitrocefin, absorbance 480 nm, 0.01% Triton; Potency, µM (top dose mostly 114 µM), for inactives: top-dose activity change, negative = inhibition, most hits filed as inhibitors; 0.041% of 370,000 active; AID 485294;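 note: 0% = no-compound wells and -100% = no-enzyme wells; nearly all actives have a fitted effect of over 25% in size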
#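 20 mM phosphate pH 7.0 + 0.01% (detergent screen) or 0.0001% Triton X-100; 5.3 nM AmpC reagent; cpd preinc 15 min RT; nitrocefin (800 uM stock) to start; A480 q20 s × 4 min; Activity was normalised to no-enzyme and no-compound control wells.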
# Vaccinia Venus – inhibitors of vaccinia virus (Venus reporter) | Vaccinia virus Venus reporter expression, fluorescence | Potency, µM (top dose mostly 36.5 µM), inactives show at the top dose activity change, negative = inhibition, actives largely listed as inhibitors | 0.46% of 330,000 active; calls by dose curve; tested in A549 cells; note: nearly all actives have a fitted effect of over 30% in size
# VACV mCherry inh – vaccinia inhibition (mCherry reporter) | AID 720579 | Vaccinia virus mCherry reporter infection, fluorescence | 0.63% of 310,000 active | Potency, µM (doses to about 36.5 µM), for the others: at the top dose activity change, negative = inhibition, most hits filed as inhibitors; calls by dose curve; tested in A549 cells; note: nearly all actives have a fitted effect of over 35% in size
# The depositor's hits bear a star; i = inactive; ? = inconclusive; / = no result given. Unless noted, calls come from the whole dose curve; as a rule, active = well fitted curve in the direction sought with a large enough effect; inconclusive = small, poorly fitted or top-dose-only effect, or another doubt; inactive = no such curve, though single readings can be large; an effect the other way counts as inactive or inconclusive. Unless noted, % is set by controls: 0 for no effect and ±100 for the full control effect; potency is the fitted concentration of half-maximal effect.
SMILES,AmpC inh no detg,AmpC inh detg,Vaccinia Venus,VACV mCherry inh
COc1ccccc1-c1sc2cc3c(cc2c1-c1ccc(OCCN2CCCCC2)cc1)OCO3,72.2%,/,11.2µM*,28.2µM*
OCCNc1c2c(nc3ccccc13)CCCC2,-16.4%,-8.0%,5.4%,-11.8%
COC(=O)c1ccc(-c2cccc3c2OC(CNC(=O)/C=C/c2ccc(OC)c(OC)c2)C3)nc1 (stereo not drawn),/,/,-25.5%,-26.3%
COc1ccc(C(=O)Cn2c(C)nc([N+](=O)[O-])c2Br)cc1,-12.2%,1.8%,7.94µM*,3.55µM*
Nc1ccn([C@@H]2O[C@H](CO)[C@@H](O)[C@H]2O)c(=O)n1,/,/,-14.0%,-20.0%
CCCC[n+]1c2ccccc2cc2ccccc21,-24.4%,31.6µM*,?,-9.7%
CCn1cc([N+](=O)[O-])c(C(=O)N2N=C(c3ccc4ccccc4c3)CC2c2cc(Br)ccc2O)n1 (stereo not drawn),-1.9%,-6.5%,?,14.1µM*
Cc1ccc(C)c(CN2CCc3nnc(CNC(=O)c4cc(C)oc4C)n3CC2)c1,/,/,-13.0%,-20.4%
COCCN(C(=O)Cc1cccs1)C(C(=O)NCc1ccc(OC)cc1)c1ccc(C)cc1 (stereo not drawn),0.316µM*,5.9%,-13.5%,-13.7%
CCn1c(SCC(=O)NCc2ccco2)nnc1-c1cccc(N(C)C)c1,/,/,-20.5%,-2.8%
O=C(N/N=C/c1cc(Br)ccc1O)C(=O)Nc1ccccc1OC(F)(F)C(F)F,-40.4%,3.0%,/,/
CCC(C)NCCOCCOc1ccc(Cl)c2ccccc12 (stereo not drawn),97.3%,-2.2%,28.2µM*,?
Cc1cc(C(=O)Nn2c(-c3ccc(Br)cc3)nc3ccccc3c2=O)ccc1[N+](=O)[O-],14.1µM*,-13.4%,-21.5%,i
CCN1CCCC1CNC(=O)c1cnn(-c2nccc(-c3ccc(C)o3)n2)c1C1CC1 (stereo not drawn),/,/,-7.1%,-16.2%
c1ccc2c(NCCc3c[nH]c4ccccc34)c3ccccc3nc2c1,?,-4.3%,8.91µM*,?
O=C(NNC(=O)C12CC3CC(CC(C3)C1)C2)c1ccccn1,-1.8%,-3.1%,?,10µM*
COC(=O)[C@@H]1CCCN1C(=O)c1c(OC)cc(=O)n2c1CCN(Cc1ccc3cccnc3c1)CC2,/,/,-10.6%,-0.8%
Cc1cccc(NC(c2ccccc2F)c2ccc3ccc(C)nc3c2O)n1 (stereo not drawn),/,-7.8%,-25.1%,?
O=S(=O)(c1cccs1)N1CCN(c2ccc(O)cc2)CC1,-24.9%,-1.4%,-21.4%,3.98µM*
Cc1cc(C(=O)NCCN2Cc3ccccc3OC(c3ccccc3F)C2)no1 (stereo not drawn),/,/,9.9%,-1.3%
NC(=O)c1ccsc1NC(=O)c1ccc2c(c1)CCCC2,-25.1%,-12.3%,?,-27.9%
NC(=S)N/N=C/c1ccccc1[N+](=O)[O-],-10.9%,1.3%,2.24µM*,2µM*
Cc1c(Nc2cc(Cl)c3nonc3c2[N+](=O)[O-])c(=O)n(-c2ccccc2)n1C,-27.4%,5.3%,28.2µM*,?
CCN(CC)S(=O)(=O)c1ccc(-c2nnc(SCc3nnc(-c4ccccc4)o3)o2)cc1,-10.2%,-14.5%,0.0355µM*,?
C[C@H]1O[C@@H](n2cc(F)c(=O)[nH]c2=O)[C@H](O)[C@@H]1O,-13.1%,-10.2%,-16.8%,?
SMILES,AmpC inh no detg,AmpC inh detg,Vaccinia Venus,VACV mCherry inh
O=C(CCCn1c(=O)c2sccc2n(Cc2cc(=O)n3ccccc3n2)c1=O)NCc1ccco1,39.8µM*,?,2.7%,15.2%
CCC1CN(CCNC(=O)c2ccc(N3CCOCC3)cc2)Cc2cc(OC)ccc2O1 (stereo not drawn),/,/,-10.7%,-19.2%
CN(C)c1ccc(/C=C2\C=Cc3ccccc32)cc1F,/,/,8.4%,-8.9%
O=C(/C=C/c1ccccc1)N1CCOCC1,-4.5%,-12.9%,/,/
Cc1sc(NC(=O)CN2C(=O)NC3(CCCC3)C2=O)nc1-c1ccc(F)cc1,25.1µM*,?,-28.2%,?
COC(=O)C[C@H]1c2ccccc2S(=O)(=O)N1c1ccc(N(C)C)cc1,/,/,-10.4%,-21.3%
CCOC(=O)C(C)Sc1ncc(OC)c(=O)[nH]1 (stereo not drawn),0.159µM*,-1.9%,-11.5%,-11.8%
CCC(C)Sc1ccc(-c2nc3ccc(C)cn3c2NCc2ccccc2)cc1OC (stereo not drawn),33.2%,-0.5%,12.6µM*,?
O=C(CS(=O)(=O)c1c[nH]c2ccccc12)Nc1ccc(F)cc1,-32.8%,1.6%,-7.4%,-2.0%
Cc1cccc(C(=O)Nc2cccc(C(=O)N/N=C/c3ccccn3)c2)c1,-38.8%,-7.2%,/,/
C=C1CCC[C@]2(C)C[C@H]3OC(=O)C(CNCCN(CC)CC)[C@H]3CC12 (stereo partly drawn),14.9%,3.9%,3.16µM*,3.98µM*
COc1cc(C#Cc2c(-c3cncn3C)n(C)c3ccc(-c4ccc(OC)nc4)cc23)cc(OC)c1,14.3%,-5.6%,28.2µM*,?
COc1cccc(C(=O)/C=C/c2ccc(OCC#N)c(OC)c2)c1,-25.8%,-2.8%,?,?
Cc1cnc(C)c(-c2ccc(O)c(CN3CCN(C=O)CC3)c2)n1,/,/,-4.7%,-9.7%
O=C(O)C1Nc2c(O)cc(Cl)c([N+](=O)[O-])c2C2C=CCC12 (stereo not drawn),7.08µM*,39.8µM*,/,/
CC(C)c1c(C(=O)NCc2ccncc2)cnn1-c1nccc(-c2cccs2)n1,/,/,-6.2%,-8.1%
COc1ccc(OC)c(NC(=O)c2cc(-c3ccc(C)cc3O)n[nH]2)c1,-15.8%,2.6%,/,/
CCCOc1ccc(C(F)(F)F)cc1NS(=O)(=O)c1ccc(Cl)nc1,-31.7%,?,?,11.2µM*
O=C(CSc1n[nH]c(-c2ccc(S(=O)(=O)N3CCCCC3)cc2)n1)Nc1nccs1,14.1µM*,?,-14.2%,-4.8%
Nc1ncnc2c(C3OC(CO)C(O)C3O)c[nH]c12 (stereo not drawn),/,/,0.251µM*,0.282µM*
CCC1CN(CCNC(=O)c2ccc3c(c2)OCO3)Cc2cc(OC)ccc2O1 (stereo not drawn),/,/,-6.3%,-13.7%
COc1cc(NC(=O)c2ccco2)ccc1NC(=O)c1ccccc1Cl,-30.2%,-6.7%,-27.6%,/
COc1cccc(CNc2ncnc3cc(OC)c(OC)cc23)c1,3.16µM*,5.3%,?,/
CC(/C=N/NC(=O)c1cc(-c2ccc(C)o2)[nH]n1)=C\c1ccccc1,-42.2%,-7.3%,/,/
Cc1ccc(/C=C/C(=O)c2ccc([N+](=O)[O-])o2)cc1,-11.5%,-10.5%,?,-22.9%
CC(C)NC(=O)[C@@H]1C[C@@H](Sc2nc3ccccc3[nH]2)CN1C1Cc2ccccc2C1,/,/,-25.3%,?
COc1ccc(Cl)cc1NC(=O)c1cnc2sccn2c1=O,3.55µM*,?,-29.1%,-22.0%
CCOC(=O)c1c(CN2CCNCC2)nc2ccc(Cl)cc2c1-c1ccccc1,/,/,?,10µM*
COc1cc(=O)n2c(c1C(=O)N(C)Cc1nonc1C)CCN(Cc1ccccc1Cl)CC2,/,/,3.8%,-7.3%
